Shiga toxin inh: Shiga toxin inhibition; inhibition, % at 38.7 µM; Vero cells, Shiga toxin protein synthesis inhibition reporter; 290,000 compounds, 9.2% hits; AID 2315; in the data active means inhibition mostly above about 28%, no sharp cut-off; inactive means mostly below about 43%; further: 0% is about no effect
HCV inh: inhibitors of hepatitis C virus infection; AID 651820; 340,000 compounds, 3.4% hits; Huh7.5.1 HCVcc-Cre infection, luciferase reporter, 44 h; Potency, µM (highest dose often 41.8 µM), for inactives: at the top dose activity change, negative = inhibition, hits mostly inhibitors; further: potency means the concentration at half of the fitted maximal effect; on the % scale 0 is the no-effect control and ±100 the full control effect
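HCVcc-Cre virus at an moi near 0.5 was added right after compound to cells cultured 4 h from seeding (1,000 cells/well). Luciferase activity was determined 44 h later, 15 min after substrate addition at RT.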
Pf growth 96h: P. falciparum growth inhibition at 96 hour, primary screen for plastid delayed-death inhibitors; P. falciparum luciferase reporter growth, 96 h; Potency, µM (titrated, usually from 28.7 µM), for inactives: at the highest dose activity change, negative = inhibition, most hits filed as inhibitors; 320,000 compounds, 6.9% hits; AID 504834; further: potency means the concentration at half of the fitted maximal effect; on the % scale 0 is the no-effect control and ±100 the full control effect
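96 h incubation, 37 C, 5% CO2, of luciferase-reporter P. falciparum-infected RBCs (2% hematocrit, 0.05% parasitemia final) with test compounds; endpoint luminescence.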
Pf growth 48h: inhibits P. falciparum growth in the first generation, 48 h | Potency, µM (highest dose often 28.7 µM), inactives show at the top dose activity change, negative = inhibition, actives largely listed as inhibitors | P. falciparum luciferase growth in erythrocytes, 48 h | 310,000 compounds, 5.9% hits | AID 504832; further: potency means the concentration at half of the fitted maximal effect; on the % scale 0 is the no-effect control and ±100 the full control effect
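Firefly luciferase activity from engineered P. falciparum reports growth; inhibitors lower the luminescent signal. Cultures contained 2% hematocrit erythrocytes at 0.1% final parasitemia.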
AMA1 RON2 block: inhibitors of Plasmodium falciparum AMA1-RON2 interaction; 360,000 compounds, 0.2% hits; Potency, µM (doses to about 58.2 µM), for inactives: top-dose activity change, negative = inhibition, most hits filed as inhibitors; AID 720542; AlphaScreen AMA1-biotinylated RON2 peptide binding;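 further: potency means the concentration at half of the fitted maximal effect; 0% = vehicle wells and -100% = peptide control; nearly all actives have a fitted effect of over 45% in size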
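AMA1 (3D7) with his tag at 25 nM final met compounds first, then biotinylated RON2 peptide at 25 nM; detection used donor plus acceptor beads, 10 µg/mL apiece, read by AlphaScreen after 30 min at room temperature.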
CHX counter: affects cycloheximide protein synthesis inhibition readout, counter-screen. cell reporter, cycloheximide protein synthesis inhibition counterscreen. max response, %. 300,000 compounds, 12% hits; in the data active means max response mostly above about 13%, no sharp cut-off; inactive means mostly below about 14%; further: read at 38.3 µM for the half of the compounds with a filed dose; 0% is about no effect
* = called active by the depositor; u = inconclusive; x = not tested or not shown; [ ] = another dose, or the depositor's remark. Only some compounds are listed: those with a hit (about 21% of all), similar ones and a draw of the others. Unless noted, the call rests on the fitted dose curve; in most records, active means well fitted curve in the direction sought with a large enough effect; inconclusive means small, poorly fitted or top-dose-only effect, or another doubt; inactive means no such curve, though single readings can be large; an effect the other way counts as inactive or inconclusive.

SMILES	Shiga toxin inh	HCV inh	Pf growth 96h	Pf growth 48h	AMA1 RON2 block	CHX counter
CC/C(=N/Nc1cccc(C)c1)c1cnnc(SC)n1	1	10µM*	-101%	u	-15%	-2
OC[C@@H]1CN(Cc2ccc(Cl)cc2)C[C@H](n2cnc3c(N4CCCC4)ncnc32)O1	x	x	x	x	14%	x
O=C1CCC(=O)N1c1cccc(-c2nc3ccccc3o2)c1	43	5%	u	x	0%	7
CCN(CC)CCN(Cc1cc2cc3c(cc2[nH]c1=O)OCO3)C(=S)NCC1CCCO1 (configuration not stated)	9	14%	15µM*	-11%	8%	-3
O=C(CSc1nc2ccc(NC(=O)CSc3nnnn3-c3ccccc3)cc2s1)Nc1ccccc1	-84	-12%	u	-26%	0%	4
COc1ccc(CC(=O)N2CCCC(CNC(=O)c3ccccc3Cl)C2)cc1 (configuration not stated)	33*	7%	-30%	23%	-9%	12
CC1CN(S(=O)(=O)c2cccc(C(=O)Nc3ccc(S(=O)(=O)NC4=NCCCCC4)cc3)c2)CC(C)O1 (configuration not stated)	x	-21%	u	13µM*	-17%	x
COc1ccc(C(c2nnnn2Cc2ccccc2)N2CCN(C(=O)c3ccco3)CC2)cc1OC (configuration not stated)	-14	-1%	3.7µM*	u	-3%	-1
OC[C@@H]1CN(Cc2ccc(Cl)cc2)C[C@H](n2cnc3c(NC4CC4)ncnc32)O1	x	x	x	x	-7%	x
O=C(/C=C/[C@H]1O[C@@H](n2ccc(=O)[nH]c2=O)[C@H](O)[C@@H]1O)NCCN1CCCC1	x	x	x	x	2%	x
CC(C)CN1C(=O)NC2(CCCc3ccccc32)C1=O (configuration not stated)	-13	16%	u	-9%	-14%	-1
CCOc1ccc(NC(=O)CCc2c(C)nn(-c3ccc(N4CCCCC4)nn3)c2C)cc1	45*	-25%	30%	27%	-13%	27*
N#Cc1c(NC(=O)c2cccnc2)sc2c1CCC2	58	u	101%	x	-18%	19*
O=C(CSc1nnc(NC(=O)c2c(F)cccc2F)s1)NC1CCCCC1	3	5%	47%	-10%	-13%	10
C=C(C)c1nc(Oc2ccccc2)nc(Oc2ccccc2)n1	x	u	x	x	36%	x
CCOC(=O)c1sc(NC(=S)NC(=O)CC(C)C)cc1C	49*	u	68%	-4%	17%	43*
COc1ccc(/C=N/NC(=O)c2cccnc2)cc1COc1ccc([N+](=O)[O-])cc1	23	-10%	28%	-21%	5%	6
COc1ccc(Cc2c(C3CCCCC3)nc3c(Cl)cc(C(F)(F)F)cn23)c(C)c1	x	x	x	x	-21%	x
C#CCn1cc(/C=C2\NC(=O)NC2=O)c2ccccc21	-3	-10%	7%	3%	u	-2
CCN(CC)c1ccc(/C=C(\C#N)C(N)=S)cc1	39	u	u	0%	-7%	25*
Cc1cccc(NC(=O)Nc2ccc(Oc3c(F)c(F)c(F)c(F)c3F)cc2)c1	4	29%	7.4µM*	u	6%	1
CN(C)C(=O)Oc1ccc(OC(=O)c2ccccc2)cc1	20*	-43%	10%	10%	-4%	39*
Cc1cccc(CN2C(=O)CSc3ccc(C(=O)NC4CC4)cc32)c1	-8	u	-29%	-20%	-6%	-2
Cc1ccc(C(=O)NCCSC(C)(C)C)cc1[N+](=O)[O-]	95*	1%	-17%	32%	-1%	54*
CNC(=O)CSc1nc2nn(-c3ccccc3)c(=O)c-2c2n1CCCCC2	-12	5%	u	u	6%	-3
SMILES	Shiga toxin inh	HCV inh	Pf growth 96h	Pf growth 48h	AMA1 RON2 block	CHX counter
CCOC(=O)c1ccccc1NC(=O)c1ccc2nccnc2c1	12	u	u	u	11%	10
CN(Cc1ccccc1)C(=O)COC(=O)c1ccc2c(c1)OCO2	54*	u	35%	45%	-8%	33*
Cn1c(-c2csc(-c3ccccc3)n2)n[nH]c1=S	25	8%	-29%	7%	44%	16*
O=C(Nc1ccc2c(c1)OCO2)c1ccccc1	87*	9%	3%	95%	-11%	53*
CCc1nnc(NS(=O)(=O)c2ccc(NC(=O)c3ccc(Cl)cc3)cc2)s1	-9	24%	u	u	-12%	-2
CCCCC(CC)CNC(=O)C(Cc1ccccc1)NS(=O)(=O)c1ccc2c(c1)CCC(=O)N2 (configuration not stated)	-4	u	12µM*	u	17%	-4
CCCc1cc(=O)n2[nH]c(-c3ccc(C)cc3)cc2n1	73*	-13%	-16%	38%	12%	39*
Cc1ccc(C(=O)OC(C)C(=O)NC2CCCCC2)cc1S(=O)(=O)N1CCCCC1 (configuration not stated)	x	u	u	7.4µM*	6%	x
O=C(NNC(=O)c1cc(-c2cccnc2)nc2ccccc12)Nc1ccc(Cl)cc1	36	u	u	u	82%	45*
COC(=O)CSc1nc2cc3c(cc2cc1C#N)OCO3	90*	-9%	x	445%	-13%	38*
O=C(Nc1cccc(Cl)c1)c1nc[nH]c1C(=O)N1CCc2ccccc2C1	x	14%	u	31%	16%	x
CCOc1ccc(N(C(C)C(=O)Nc2ccc(OC)cc2)S(C)(=O)=O)cc1 (configuration not stated)	22	6%	u	-3%	-2%	-2
Cc1ccc(NC(=O)COc2ccc(C(=O)NCCc3ccccc3)cc2)cc1	x	x	x	x	-10%	x
CCCCN1C(=O)C(CC(=O)NC2CCCCC2)CC(C(=O)N(C)C)=C1C (configuration not stated)	x	x	x	x	-1%	x
C=C[C@]1(C)C=C2C(=O)[C@@]3(O)OC(=O)[C@@]4(CCCC(C)(C)[C@H]34)[C@@]2(O)CC1	x	x	x	x	-16%	x
COc1ccc(C(c2nnnn2C2CCCC2)N2CCN(C3CCCC3)CC2)cc1OC (configuration not stated)	-3	-4%	u	6%	-9%	9
C=CCN(CC=C)C(=O)c1cccc(S(=O)(=O)N2c3ccccc3CC2C)c1 (configuration not stated)	-7	u	u	2.3µM*	4%	-1
COc1cc(-c2nnc(SCc3c(F)cccc3Cl)o2)cc(OC)c1OC	11	35µM*	x	u	11%	9
COc1cc(Cl)ccc1OCc1cc(C(=O)NC(C)Cc2cnccn2)no1 (configuration not stated)	70*	22%	0%	26%	0%	42*

Screening results (PubChem BioAssay)
